Experimental data taken from PubChem BioAssay AID686979 (National Center for Advancing Translational Sciences (NCATS), 2013).
The whole screen tested about 420,000 compounds, of which about 50,000 (12%) were called active. Not shown: some 26% with an inconclusive outcome. The call rests on the fitted dose curve; in most records, active means well fitted inhibition curve with a large enough effect; inconclusive means small, poorly fitted or top-dose-only effect; inactive means flat fitted curve, though single readings scatter. The entries come from a sample that favours actives as a whole. Entries that show only a call come without a potency.

Assay: qHTS for Inhibitors of human tyrosyl-DNA phosphodiesterase 1 (TDP1): qHTS in cells in presence of CPT; further: nearly all actives have a fitted effect of over 55% in size
Conditions: chicken DT40 Tdp1-/-;hTDP1 cells + 20 nM CPT, ATP luminescence, 48 h; series mostly up to 46.2 µM
Summary of the method: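 Chicken DT40 Tdp1-/- cells complemented with human TDP1, 400 cells/well, exposed to compounds plus 20 nM camptothecin for at least 48 h at 37 C; viability read as ATP content by CellTiter-Glo luminescence.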
Potency means the concentration at half of the fitted maximal effect.

Row | SMILES | Potency
1 | Cc1ccnc(NS(=O)(=O)c2ccc(NC(=O)c3ccc(S(=O)(=O)N(C)C)cc3)cc2)n1 | inactive
2 | O=C(COC(=O)c1ccccc1)Nc1cccc(S(=O)(=O)N2CCOCC2)c1 | inactive
3 | O=C(c1cc(Cl)cc(Cl)c1)N1CCC(=O)N(C(COCc2ccccc2)Cc2ccccc2)CC1 (configuration not stated) | 13 µM (active)
4 | Cc1ccc(NC(=O)COC(=O)CNC(=O)c2ccc(Cl)cc2Cl)cc1S(=O)(=O)N1CCOCC1 | inactive
5 | COc1ccc(C(=O)NC(=S)NNC(=O)c2c(-c3ccccc3)noc2C)cc1 | inactive
6 | O=C(/C=C/c1ccccc1[N+](=O)[O-])NCC1CCCO1 (configuration not stated) | inactive
7 | COc1ccc(-c2nc3c(c(SCC(=O)Nc4ccc(C(=O)O)cc4)n2)Cc2ccccc2O3)cc1 | inactive
8 | COCCn1c(C)cc(C(=O)CSc2nnc(C3CC3)n2C2CC2)c1C | inactive
9 | CCc1ccc(S(=O)(=O)Nc2ccc(C)c(NS(C)(=O)=O)c2)cc1 | inactive
10 | CNC(=S)NNC(=O)c1oc2nc(-c3ccccc3)cc(-c3ccco3)c2c1N | inactive
11 | CCC(=O)Nc1ccc(C(=O)NNC(=O)c2ccc(Cl)cc2)cc1 | inactive
12 | OCC[C@H]1C[C@@H](O)[C@H](O)[C@]2(OCCCc3ccccc32)O1 | inactive
13 | COc1cc(/C=N/n2c(C)n[nH]c2=S)ccc1OCc1ccccc1 | inactive
14 | CSC1=NN(c2ccccc2)CN(c2ccccc2)N1C | inactive
15 | O=C(CSC1=Nc2ccccc2C2=NC(CC(=O)NCc3ccco3)C(=O)N12)NCc1ccco1 (configuration not stated) | inactive
16 | CCCN=C1N(C)C[C@@H]2[C@@H]3C(=O)N(Cc4ccccc4)C(=O)[C@@H]3[C@](C)(C(=O)OC)N12 | inactive
17 | CC(NS(=O)(=O)c1ccc(Cl)cc1)C(=O)Nc1ccc2c(c1)OCCO2 (configuration not stated) | inactive
18 | CN1c2ccc(C=O)c3c(C=O)ccc(c23)N(C)C1(C)C | 20.6 µM (active)
19 | CC(=O)Nc1ccc(OC(=O)COc2ccc(Br)cc2)cc1 | inactive
20 | O=C(Nc1cccc(NC(=O)c2ccccc2[N+](=O)[O-])c1)c1ccccc1Cl | inactive
21 | O=C(NNC(=S)Nc1ccc(Br)cc1Cl)c1ccco1 | inactive
22 | O=C(Nc1ccccc1F)c1ccc(S(=O)(=O)N2CCCCCC2)cc1 | inactive
23 | CCN(CCO)C(=S)Nc1cc(C(=O)OC)ccc1C(=O)OC | inactive
24 | Cc1ccc(S(=O)(=O)N2CCOCC2)cc1C(=O)NC(=S)N(Cc1ccccc1)C(C)C | inactive
25 | O=C(CNCc1ccc(Cl)cc1)Nc1cccc(C(=O)O)c1 | inactive
26 | COC(=O)CNC(=O)c1ccccc1F | inactive

Row | SMILES | Potency
27 | Cc1cc(C)c(NC(=O)CSc2nc3nccnc3c(=O)n2CCc2c[nH]c3ccccc23)c(C)c1 | inactive
28 | CC1CCCCC1NC(=O)COc1ccc(C#N)cc1 (configuration not stated) | inactive
29 | CC(CC(=O)Nc1ccc(F)cc1F)S(=O)(=O)c1ccc2c(c1)NC(=O)CO2 (configuration not stated) | inactive
30 | C=CCC1(CC=C)CCCN1C(=O)CC1C(=O)NCCN1Cc1ccccc1OC (configuration not stated) | inactive
31 | O=C(Oc1cccc(C(=S)N2CCOCC2)c1)c1cccc(Cl)c1 | inactive
32 | CN(CC(=O)O)S(=O)(=O)c1ccc2oc3ccccc3c2c1 | inactive
33 | CC(=O)Nc1ccc(NS(=O)(=O)c2ccc3c(c2)NC(=O)CC(=O)N3)cc1 | inactive
34 | COc1cccc(C(=O)N2CCC(n3nccc3NC(=O)C3CCOC3)CC2)c1 (configuration not stated) | inactive
35 | CCOC(=O)c1sc(-c2cccc([N+](=O)[O-])c2)cc1N | inactive
36 | CC(=O)c1cccc(OCc2cc(C(=O)NC(C)Cc3cccnc3)no2)c1 (configuration not stated) | 16.4 µM (active)
37 | Cc1ccc(NC(=O)Nc2nnc(-c3ccncc3)s2)cc1 | 18.4 µM (active)
38 | CCOC(=O)c1ccc(Nc2cc(C)nc3nc(C)nn23)cc1 | inactive
39 | COc1ccc2[nH]c3c(c2c1)CCN1C(=O)C(CC(=O)NCCCN(C)C)C[C@H](C(=O)N2CCOCC2)[C@@]31CCC1CCCC1 (some centres not stated) | inactive
40 | C/C(=N/OC(=O)c1cccc(C(F)(F)F)c1)c1cnccn1 | inactive
41 | Cc1ccc(NS(=O)(=O)c2ccc(F)cc2)nc1 | inactive
42 | COc1cc([N+](=O)[O-])ccc1NC(=O)CN1CCCC1 | inactive
43 | CC(=O)c1c(OCC(=O)N(C)C2CCCCC2)ccc2c(C)cc(=O)oc12 | inactive
44 | CCn1c2ccccc2c2nnc(SCC(=O)O)nc21 | inactive
45 | CCOc1ccc(-n2nc3ccc(NC(=O)c4ccc(OC)c(Cl)c4)cc3n2)cc1 | inactive
46 | CCOC(=O)C1CCN(c2ncnc3c2c(-c2ccccc2)cn3-c2cccc(C)c2)CC1 | 18.4 µM (active)
47 | COc1ccc(NC(=O)COC(=O)C2COc3ccccc3O2)cc1 (configuration not stated) | inactive
48 | Cn1c(=O)n(Cc2c(F)cccc2Cl)c(=O)c2c1nc1n2CCN1c1ccc(F)cc1 | inactive
49 | Cc1cc2c(cc1C)NC(c1ccccn1)C1=C(CC(C)(C)CC1=O)N2 (configuration not stated) | inactive
50 | Cc1ccc2oc3c(c(=O)c2c1)C(c1ccc(O)cc1)N(Cc1ccc2c(c1)OCO2)C3=O (configuration not stated) | 14.6 µM (active)
51 | Cc1cc(C)nc(NC(=O)c2cccc([N+](=O)[O-])c2)c1 | inactive
52 | CCCS(=O)(=O)Nc1ccc(-c2cn3c(n2)SCC3)cc1 | inactive

Row | SMILES | Potency
53 | C=C1C=C(C)n2ncc(C(=O)Nc3ccccc3O)c2N1 | inactive
54 | Cc1c(C)c2c(OCC(=O)N[C@@H](C(=O)O)c3ccccc3)cc3c(c2oc1=O)CCC(C)(C)O3 | inactive
55 | CC(C)(C)c1ccc(C(=O)C[n+]2cccc3cc(Cl)ccc32)cc1 | 5.01 µM (active)
56 | CCOc1n[nH]c(-c2ccccc2)n1 | inactive
57 | O=C(NC(c1ccc(-c2ccccc2)cc1)c1cnccn1)C1CCN(CCOc2ccc(Cl)cc2Cl)CC1 (configuration not stated) | 16.4 µM (active)
58 | COc1cc(SC)ccc1C(=O)Nc1nc(C)cs1 | 20.6 µM (active)
59 | Cc1cccc2cc(CN(Cc3nnnn3Cc3ccccc3)C3CCCC3)c(=O)[nH]c12 | 20.6 µM (active)
60 | COc1ccc(-c2csc(-c3cccs3)n2)cc1OC | inactive
61 | COc1ccccc1C1C2=C(COC2=O)Nc2cc3c(cc21)OCO3 (configuration not stated) | inactive
62 | CC(C)CC(=O)N1CCN(Cc2ccccc2Br)CC1 | inactive
63 | CCn1c(SCc2cccc(C(=O)O)c2)nnc1-c1ccc(Cl)cc1 | inactive
64 | Cc1ccccc1OC/C(O)=C(\C#N)c1nc2ccccc2[nH]1 | inactive
65 | COC(=O)C1(C)NC(c2ccccc2OC)C2C(=O)N(c3ccccc3)C(=O)C21 (configuration not stated) | inactive
66 | CCCCCCCN=C(C)c1ccccc1O | inactive
67 | O=C1/C(=C\c2ccc([N+](=O)[O-])cc2)CS(=O)(=O)C/C1=C/c1ccc([N+](=O)[O-])cc1 | 0.0259 µM (active)
68 | Cc1ccc(CN(CC(=O)NCC2CCCO2)S(=O)(=O)c2ccc(C)cc2)cc1 (configuration not stated) | inactive
69 | COC(=O)Cn1cnc2scc(-c3ccc(C)c(C)c3)c2c1=O | inactive
70 | CN(CC(=O)Nc1c(Cl)cccc1Cl)C(=O)CNC(=O)C1CCCCC1 | inactive
71 | Cc1ccc(C(=O)NC(C)c2ccccc2)cc1Br (configuration not stated) | inactive
72 | CC1CCC(N2CC(=O)N(CCC3=CCCCC3)C(c3ccc(F)cc3)C2=O)CC1 (configuration not stated) | 13 µM (active)
73 | Cc1cccc(N2C(=O)N3[C@H](c4ccc(F)cc4)[C@@H]4C(=O)N(C5CCCCC5)C(=O)[C@@H]4[C@]3(Cc3ccccc3)C2=O)c1 | inactive
74 | N#Cc1nc(/C=C/c2ccc(F)cc2)oc1NCc1ccc(F)cc1 | inactive
75 | O=C(NCC1CCCO1)c1ccc2ccccc2n1 (configuration not stated) | inactive
76 | O=C(N[C@@H]1C/C=C\C[C@@H](CC(=O)N(CCO)Cc2ccccc2)C(=O)N[C@H](Cc2ccccc2)COC1=O)OCC1c2ccccc2-c2ccccc21 | 8.2 µM (active)
77 | Cc1ccc(CN2CCCOCCS2(=O)=O)cc1 | inactive
78 | Cc1cccc(C)c1NC(=O)COC(=O)c1ccccc1O | inactive

Row | SMILES | Potency
79 | CO[C@H]1[C@@H]2C=CO[C@@H](O[C@H]3O[C@@H](CO)[C@H](O)[C@@H](O)[C@@H]3O)[C@@H]2[C@@]2(CO)O[C@@H]12 | inactive
80 | CCN(C[C@H]1N[C@@](CC)(C(=O)OC)[C@H]2C(=O)N(Cc3ccccc3)C(=O)[C@@H]12)S(=O)(=O)c1ccccc1 | inactive
81 | CCOc1ccc(N(Cc2ccccc2)C(=O)c2nc(S(C)(=O)=O)ncc2Cl)cc1 | 0.58 µM (active)
82 | COc1ccc(-c2nc3sc(CCNC(=O)C(C)(C)C)c(C)n3n2)cc1 | 29.1 µM (active)
83 | O=c1oc2ccccc2cc1-c1csc(Nc2ccc(O)cc2)n1 | 9.2 µM (active)
84 | CC(OC(=O)c1ccccc1N1C(=O)C2C3CCC(C3)C2C1=O)C(=O)c1ccccc1 (configuration not stated) | inactive
85 | CCCNC(=O)CCc1c(C)nc2c(c(C)nn2-c2ccccc2)c1C | inactive
86 | CC(C)Oc1ccc(/C=C(\NC(=O)/C=C/c2ccco2)C(=O)NCCc2nc3ccccc3[nH]2)cc1 | 18.4 µM (active)
87 | Cc1ncn(C23CC4CC(CC(O)(C4)C2)C3)n1 | inactive
88 | CCC(C(=O)Nc1c(C)cccc1C)n1c(-c2cc(C)cs2)nc2ccccc21 (configuration not stated) | inactive
89 | CC(=O)c1ccc(OCCN2CCOCC2)cc1 | inactive
90 | CCn1cc(CN2CCC(n3nccc3NC(=O)CCCc3ccccc3)CC2)c(C)n1 | inactive
91 | COc1ccc(-c2nc(S(=O)(=O)c3ccccc3)c(N3CCCCC3)o2)cc1 | 23.1 µM (active)
92 | CSc1nccc(NC(=O)c2ccc(C(C)(C)C)cc2)n1 | 9.2 µM (active)
93 | O=C1OC(OC(=O)c2ccccc2Br)C(N2CCOCC2)=C1Cl (configuration not stated) | inactive
94 | O=C(Nc1ccc(OCCO)cc1)c1csc([C@H]2C[C@H](O)[C@@H](CO)O2)n1 | inactive
95 | COc1ccc(-c2cc(NC(C)=O)c3ncc(-c4cc(OC)c(OC)c(OC)c4)n3c2)cn1 | 2.59 µM (active)
96 | Clc1ccccc1CSc1nncn2c1cc1occc12 | inactive
97 | Cc1ccc(/C=N/NC(=O)CSc2nc3ccccc3o2)cc1 | 18.4 µM (active)
98 | CCc1nc2ccc(C(=O)Nc3cccc(OC)c3)cn2c1N(CCC(C)C)CCN(C)C | inactive
99 | O=[N+]([O-])c1ccc(N2CCN(c3ccc(O)cc3)CC2)c(Cl)c1 | inactive
100 | Cc1c(C(=O)N2CCCC2)c(S(=O)(=O)NCC(C)c2ccccc2)c(C)n1C (configuration not stated) | inactive
101 | O=C(/C=C/c1ccc(F)cc1)NCCNC(=O)/C=C/c1ccc(F)cc1 | inactive
102 | CC(=O)Nc1ccc(NC(=O)c2sc3nc4c(c(-c5ccc(C)cc5)c3c2N)CCC4)cc1 | inactive
